# Measured values taken from PubChem BioAssay AID376 (PDSP, 2006).
# The whole screen tested about 2,000 compounds, of which about 250 (12%) were called active. No stated cut-off is given here; in the data, active means hERG blockade below about -20% or above about 20%; inactive means in between. Only a selection was taken, and actives are over-represented in it overall.
# Target: Voltage-gated inwardly rectifying potassium channel KCNH2 (Homo sapiens) (UniProt Q12809)
# Assay: modulators of KCNH2 ion channel function, cellular (AID 376);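 further: 0% = buffer alone and 100% = reference blocker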
# Conditions: hERG-expressing cells, channel activity single-concentration screen; concentration not given here
# Chain of Voltage-gated inwardly rectifying potassium channel KCNH2 (Homo sapiens) (Q12809 whole entry, looked up): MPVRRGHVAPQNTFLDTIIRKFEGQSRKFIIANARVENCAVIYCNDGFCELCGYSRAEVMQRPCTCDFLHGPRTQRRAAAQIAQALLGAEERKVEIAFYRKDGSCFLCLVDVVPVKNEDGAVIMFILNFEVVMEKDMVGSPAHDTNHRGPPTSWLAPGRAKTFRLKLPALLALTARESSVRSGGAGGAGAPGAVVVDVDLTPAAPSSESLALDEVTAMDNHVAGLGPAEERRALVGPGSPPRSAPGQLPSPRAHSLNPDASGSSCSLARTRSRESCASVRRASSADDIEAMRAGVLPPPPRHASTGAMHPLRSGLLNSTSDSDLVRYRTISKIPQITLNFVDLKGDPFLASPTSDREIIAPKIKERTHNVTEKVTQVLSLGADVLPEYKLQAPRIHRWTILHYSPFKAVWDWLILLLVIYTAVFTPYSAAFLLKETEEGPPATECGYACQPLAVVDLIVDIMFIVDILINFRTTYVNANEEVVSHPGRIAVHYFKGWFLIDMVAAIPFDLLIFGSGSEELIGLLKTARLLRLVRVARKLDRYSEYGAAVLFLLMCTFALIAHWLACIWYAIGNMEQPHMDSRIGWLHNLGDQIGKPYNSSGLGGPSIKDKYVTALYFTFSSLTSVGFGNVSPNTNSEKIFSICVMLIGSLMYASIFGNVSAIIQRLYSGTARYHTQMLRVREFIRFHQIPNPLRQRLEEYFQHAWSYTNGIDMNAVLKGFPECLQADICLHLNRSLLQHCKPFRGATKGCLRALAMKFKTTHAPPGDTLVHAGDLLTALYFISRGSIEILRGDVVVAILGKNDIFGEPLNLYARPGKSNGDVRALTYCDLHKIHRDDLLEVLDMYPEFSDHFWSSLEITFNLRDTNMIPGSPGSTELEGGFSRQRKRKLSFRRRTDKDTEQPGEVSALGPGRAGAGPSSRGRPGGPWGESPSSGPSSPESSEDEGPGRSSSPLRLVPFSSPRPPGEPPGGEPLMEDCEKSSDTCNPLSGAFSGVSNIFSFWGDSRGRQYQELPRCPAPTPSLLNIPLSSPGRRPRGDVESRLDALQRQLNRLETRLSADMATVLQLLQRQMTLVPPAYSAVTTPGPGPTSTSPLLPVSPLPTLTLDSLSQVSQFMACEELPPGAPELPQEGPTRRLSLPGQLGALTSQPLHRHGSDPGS
row,SMILES,hERG blockade
1,COc1cccc2c1C(=O)c1c(O)c3c(c(O)c1C2=O)CC(O)(C(=O)CO)CC3OC1CC(N)C(O)C(C)O1 (centres undefined),3.44% (inactive)
2,CC(N)C(N)=NO (centres undefined),-3.44% (inactive)
3,CCOC(=O)C1=C(C)NC(=O)NC1c1coc2cc(C)cc(C)c2c1=O (centres undefined),-8.18% (inactive)
4,NCc1nnn(Cc2ccccc2)c1N,0.879% (inactive)
5,OCCNc1ncnc2nc[nH]c12,3.32% (inactive)
6,C[N+](C)(C)c1ncnc2c1ncn2C1CCCCO1 (centres undefined),-24.9% (active)
7,O=S(=O)(CC(O)C(Cl)(Cl)Cl)NNc1ccccc1 (centres undefined),-8.3% (inactive)
8,CCCS(=O)(=O)O,-0.642% (inactive)
9,C[N+](C)(C)c1nc(N)nc2c1ncn2C1OC(CO)C(O)C1O (centres undefined),13.1% (inactive)
10,C1CCN(CCC2CCCCN2)CC1 (centres undefined),-0.957% (inactive)
11,c1ccc2sc(SCN(C3CCCCC3)C3CCCCC3)nc2c1,12.7% (inactive)
12,c1ccc2c(CSCc3cccc4ccccc34)cccc2c1,13.9% (inactive)
13,OCC1CCCC(n2cnc3c(=S)nc[nH]c32)O1 (centres undefined),-13.5% (inactive)
14,COc1cc(C2SCCCCCCCCCCSC(c3ccc(O)c(OC)c3)SCCCCCCCCCCS2)ccc1O (centres undefined),2.15% (inactive)
15,Clc1ccc2c(NC3CCC(N4CCCCC4)CC3)ccnc2c1 (centres undefined),53.4% (active)
16,NCCCc1ccc2oc3ccccc3c2c1,29.2% (active)
17,O=C(O)c1ccccc1C(=O)c1ccc2c(c1)Cc1ccccc1-2,-16.1% (inactive)
18,Oc1ccc2ccccc2c1Cc1c(O)ccc2ccccc12,8.8% (inactive)
19,Cc1cccc2c1Oc1ccccc1C2NC(=O)c1ccc([N+](=O)[O-])cc1 (centres undefined),32.2% (active)
20,O=C(O)CCCN1CCCCC1,-19.4% (inactive)
21,O=C(O)COc1c(Cl)cc(Cl)c2cccnc12,-8.13% (inactive)
22,NC(=O)CS(=O)CC(N)C(=O)O (centres undefined),5.23% (inactive)

row,SMILES,hERG blockade
1,C[N+]1(C)CCOC(O)(c2ccccc2)C1 (centres undefined),17.7% (inactive)
2,Oc1ccccc1CNCc1ccccc1O,23.5% (active)
3,NCCNC(=S)S,5.6% (inactive)
4,O=S(=O)(c1cccc(C(F)(F)F)c1)N1c2ccccc2-n2cccc2C1c1cccnc1 (centres undefined),18% (inactive)
5,O=C(O)CC(=Cc1ccco1)C(=O)O,-9.17% (inactive)
6,CCC1CCC2C3CC=C4CC(OC(C)=O)C(N)CC4(C)C3CCC12C (centres undefined),63.9% (active)
7,Cn1c(N)c(N=Nc2ccc(S(N)(=O)=O)cc2)c(=O)n(C)c1=O,31.1% (active)
8,NCCSCc1ccccc1Cl,6.42% (inactive)
9,Cn1c(=O)c2c(nc(NCCNc3nc4c(c(=O)n(C)c(=O)n4C)n3C)n2C)n(C)c1=O,-7.81% (inactive)
10,N=C(CC(=O)Nc1ccccn1)c1ccccc1,-21.8% (active)
11,CCC1(O)C(=O)OCc2c1cc1n(c2=O)Cc2cc3c(CN(C)C)c(O)ccc3nc2-1 (centres undefined),21.4% (active)
12,CN(C)C1C(=O)C(C(=O)NCN2CCCC2)=C(O)C2(O)C(=O)C3=C(O)c4c(O)cccc4C(C)(O)C3CC12 (centres undefined),5.47% (inactive)
13,O=C(O)C(Cc1ccccc1)Cc1ccccc1,-4.1% (inactive)
14,c1cc(CNCCN2CCNCC2)ccn1,-17.5% (inactive)
15,O=C(O)C1CC=CCC1C(=O)Nc1cccc(O)c1 (centres undefined),7.36% (inactive)
16,C=CCSc1nc2c(N)ncnc2n1C1OC(CO)C(O)C1O (centres undefined),-7.69% (inactive)
17,Cc1cc(=O)oc2cc(O)c(CN(C)CC(=O)O)cc12,0.517% (inactive)
18,CN(C)CCCN1c2ccccc2C(C)(C)c2ccccc21,34.9% (active)
19,OC(CC1CCCCN1)c1ccc2c(c1)oc1ccccc12 (centres undefined),4.42% (inactive)
20,NNC(=O)c1ccc(OCc2nc3ccccc3[nH]2)cc1,0.772% (inactive)
21,O=C(O)c1ccc(C(=O)c2ccccc2C(=O)O)cc1C(=O)O,1.52% (inactive)
22,NC(Cc1cccc([N+](=O)[O-])c1)C(=O)O (centres undefined),7.25% (inactive)

row,SMILES,hERG blockade
1,Cc1ccc(S(=O)(=O)NCc2cccc([N+](=O)[O-])c2)cc1,14.6% (inactive)
2,O=C(O)c1c(Cl)c(Cl)c(Cl)c(Cl)c1C(=O)Nc1ccc2cn[nH]c2c1,9.23% (inactive)
3,CCOc1ccccc1C=C(C#N)C(N)=O,-12.6% (inactive)
4,Cc1cc(Cc2c(C)c(C)c(Cc3cc(C)cc(C(C)(C)C)c3O)c(C)c2C)c(O)c(C(C)(C)C)c1,1.65% (inactive)
5,c1ccc(NCCSc2nc3ccccc3s2)cc1,-0.231% (inactive)
6,O=C(O)C(Cc1ccccc1-c1ccccc1)C(=O)O,19.4% (inactive)
7,CN=C(N)N=C(N)Nc1cc2ccccc2c2ccccc12,-54.4% (active)
8,O=C(O)c1ccccc1-c1ccccc1C(=O)Nc1ccc2c(c1)Cc1cc(F)ccc1-2,-4.28% (inactive)
9,COC(=O)C1C(O)CCC2CN3CCc4c([nH]c5ccccc45)C3CC21 (centres undefined),42.5% (active)
10,NC(Cc1c[nH]c2ccc([N+](=O)[O-])cc12)C(=O)O (centres undefined),7.32% (inactive)
11,O=C(O)c1cc(-c2ccc3cc4c(cc3c2)OCO4)nc2ccccc12,17.2% (inactive)
12,CC(C)Oc1cc(O)c2c(c1)OCC=C2CCC(=O)O,16% (inactive)
13,NC(CSC(=O)c1ccccc1)C(=O)O (centres undefined),8.51% (inactive)
14,CC(=NNS(=O)(=O)c1ccc(C)cc1)P(=O)(O)O,15.5% (inactive)
15,NCOC(=O)Cc1ccc(Br)cc1,-16.9% (inactive)
16,CN1CCN(Cc2nc3cccc4c3c([n+]2[O-])-c2ccccc2-4)CC1,39.2% (active)
17,NC(N)=NC(N)=Nc1ccc(C(=O)O)cc1,-11% (inactive)
18,C[N+]1(CCCC[N+]2(C)CCCCCCC2)CCCCCCC1,13.6% (inactive)
19,CCCCn1cnc2c(SC)ncnc21,-28.3% (active)
20,C[N+](C)(C)CC(=O)NN=Cc1ccncc1,-9.76% (inactive)
